Measured values as given in PubChem BioAssay AID778 (Sanford-Burnham Center for Chemical Genomics, 2007).
In all, about 96,000 compounds went through this assay and about 20,000 (21%) were called active.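 The calls were made as follows: active = CYP2C19 inhibition above a set limit at 5 µM in the primary screen (cut at about 50% in these data); inactive = the rest.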 Not all results are given here.

What follows are compounds tested against Cytochrome P450 2C19 (Homo sapiens) (UniProt P33261) (assay: blockers of cytochrome P450 2C19 activity – biochemical, luminescence, ADME assay, primary screen (AID 778;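 also: plate controls were negative control wells for no effect and 2.5 mM tranylcypromine positive control for full effect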)). Conditions: CYP2C19 Supersomes, luciferin-H EGE luminescence, 30 min; at 5 µM; active compounds read high.
Cytochrome P450 2C19 (Homo sapiens), sequence (P33261 whole entry, looked up): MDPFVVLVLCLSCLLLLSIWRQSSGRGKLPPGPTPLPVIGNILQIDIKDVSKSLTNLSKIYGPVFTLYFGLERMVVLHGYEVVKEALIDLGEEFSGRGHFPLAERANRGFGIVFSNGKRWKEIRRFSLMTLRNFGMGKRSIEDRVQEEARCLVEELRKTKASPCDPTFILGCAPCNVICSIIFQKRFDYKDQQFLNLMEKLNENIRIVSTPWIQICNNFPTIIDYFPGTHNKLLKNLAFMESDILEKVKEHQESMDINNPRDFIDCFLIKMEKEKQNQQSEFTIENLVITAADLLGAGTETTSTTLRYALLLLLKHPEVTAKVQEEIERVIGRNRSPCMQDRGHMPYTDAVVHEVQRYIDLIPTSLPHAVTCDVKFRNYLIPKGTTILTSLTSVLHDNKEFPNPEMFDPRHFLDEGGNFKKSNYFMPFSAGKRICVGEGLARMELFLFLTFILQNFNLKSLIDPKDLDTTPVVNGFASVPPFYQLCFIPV
`COC(=O)C1=C(C)NC2=C(C(=O)c3ccccc32)C1c1ccc(-c2ccc(C(=O)O)cc2)o1` (stereo unspecified) was tested, and the inhibition was 44.5% (inactive). In the case of `CCN(CC)C(=O)CSc1nc2ccccc2n1CC(=O)N1CCN(c2ccccc2OC)CC1`, the inhibition is reported as 27% (inactive). For `Cn1c(=O)c2c(n(Cc3ccccc3)c1=O)NC(=O)C2CC(=O)N1CCc2ccccc2C1` (stereo unspecified), the inhibition was -9.3% (inactive). For `CCOC(=O)c1cc2c(n(-c3ccc(C)cc3)c1=O)CCCC2=O`, the inhibition was 5.6% (inactive). In the case of `Cc1ccccc1C(=O)NCCN=C1NS(=O)(=O)c2ccccc21`, the inhibition is reported as 11.7% (inactive). For `COc1ccccc1NC(=O)CSc1nnc(Cc2cccn2C)n1-c1ccc(F)cc1`, the inhibition was 66.3% (active). In the case of `CC(C)(C)NC(=O)NC(=O)COC(=O)CCC1CCCCC1`, the inhibition is reported as -4.7% (inactive). For `CCOc1ccc(N2C(=O)CC(N(O)c3ccccc3)C2=O)cc1` (stereo unspecified), the inhibition was 20.3% (inactive). With `CCOC(=O)C1CCCN(C(=O)c2cncc(Br)c2)C1` (stereo unspecified) the inhibition was 82.7% (active). `COc1ccc(C(=O)N2CCc3cc(OC)c(OC)cc3C2c2cccc([N+](=O)[O-])c2)cc1` (stereo unspecified) was tested, and the inhibition was 53.7% (active). In the case of `O=C(NCCc1ccco1)c1nn(Cc2ccccc2)c(=O)c2ccccc12`, the inhibition is reported as -8.3% (inactive). `CCC(C)NC(=O)CCCc1ccccc1` (stereo unspecified) was tested, and the inhibition was 58.1% (active). With `O=C(O)C1CCN(S(=O)(=O)N2CCOCC2)CC1` the inhibition was -3% (inactive). In the case of `CCOC(=O)c1c(NC(=O)CCCN2CCOCC2)sc2c1CC(C)(C)OC2`, the inhibition is reported as 9.3% (inactive). `CCOC(=O)N1CCN(C(=O)COc2ccc(Cl)cc2C)CC1` was tested, and the inhibition was 14.4% (inactive). In the case of `CCOc1cccc(-c2nnc3sc(COc4ccc(OC)cc4)nn23)c1`, the inhibition is reported as 19.8% (inactive). For `CCCCCCOC(=O)NCC(O)c1ccccc1` (stereo unspecified), the inhibition was 23.3% (inactive). `COC(=O)c1sc(=S)n(-c2ccc(Cl)cc2)c1C` was tested, and the inhibition was 62.9% (active). With `CCOC(=O)C(C)Sc1nc2ccccc2c(=O)n1CC1CCCCC1` (stereo unspecified) the inhibition was 71.3% (active). In the case of `Cc1cc(=O)n(C)c(=O)n1CCCNc1ccccc1`, the inhibition is reported as 18.5% (inactive). `O=C(CSc1nnnn1-c1ccc2c(c1)CCC2)Nc1ccc2c(c1)OCCO2` was tested, and the inhibition was -2.7% (inactive). `Cc1nnc(SCC(=O)N2CCN(c3ccccc3)CC2)n1-c1ccccc1` was tested, and the inhibition was -4.9% (inactive). For `Cc1ccc(C(=O)CSc2nc3ccccc3c(=O)n2N)o1`, the inhibition was 33.5% (inactive). For `Cc1ccc(C(=O)c2c(NC(=O)c3ccncc3)sc3c2CCCC3)cc1`, the inhibition was 28.7% (inactive). With `Cc1c(C(=O)OC(C)C)sc(NC(=O)c2cccnc2)c1C#N` the inhibition was 1.5% (inactive). In the case of `CCCCn1c(CN2CCN(CCO)CC2)nc2ccccc21`, the inhibition is reported as 20.4% (inactive). In the case of `CC1CN(Cc2nc3c(c(=O)n(C)c(=O)n3C)n2Cc2cccc(Cl)c2)CC(C)O1` (stereo unspecified), the inhibition is reported as 35.9% (inactive). In the case of `CCCNC(=O)c1c(N)n(-c2ccc(S(N)(=O)=O)cc2)c2nc3ccccc3nc12`, the inhibition is reported as -13.2% (inactive). For `O=C(c1ccccc1-c1ccccc1)N1CCOCC1`, the inhibition was 10.3% (inactive). In the case of `COC(=O)c1c(-c2ccc(C)cc2)csc1N`, the inhibition is reported as 24.4% (inactive). In the case of `Cc1c(C(=O)CN2CCOCC2)[nH]c2ccccc12`, the inhibition is reported as 56% (active). `Cc1cc(N=CC2=C(O)CCCC2=O)no1` was tested, and the inhibition was 2.1% (inactive). In the case of `Cc1noc(C)c1COC(=O)c1cc2ccccc2cc1O`, the inhibition is reported as 89.3% (active). `COc1ccccc1N=C(C)C1=C(O)COC1=O` was tested, and the inhibition was 27.5% (inactive). For `CN1CCCN(S(=O)(=O)c2ccc3c(c2)OCCO3)CC1`, the inhibition was -1.5% (inactive). For `COC(=O)C1C(=O)CC(C)(O)C(C(=O)OC)C1c1ccc2c(c1)OCO2` (stereo unspecified), the inhibition was 29.1% (inactive). In the case of `COc1cc(OC)c(NC(=O)c2ccc(Br)o2)cc1Cl`, the inhibition is reported as 79.4% (active). `CCN1CC=C2C(C#N)=C(N)C(C#N)(C#N)[C@H](c3ccoc3)[C@H]2C1` was tested, and the inhibition was 7.1% (inactive). `COc1ccc2c(c1OC)C(=O)c1ccccc1C2=O` was tested, and the inhibition was 17% (inactive). In the case of `CCCC1CC(C)(C(=O)Cn2[nH]c(=O)ccc2=O)OC1=O` (stereo unspecified), the inhibition is reported as 0.3% (inactive). With `O=C1N=C(N2CCOCC2)S/C1=C\C=C/c1ccccc1` the inhibition was 10.8% (inactive). `C=CCOc1ccc(/C=N/n2cncn2)cc1OC` was tested, and the inhibition was 96.6% (active). With `CCOC(=O)c1c(NC(=O)CSc2nnc(Cc3csc(N)n3)n2C)sc(C)c1C` the inhibition was 16.5% (inactive). For `CCN(CCCNC(=O)C1CCN(S(=O)(=O)c2cnc[nH]2)CC1)c1ccccc1`, the inhibition was 70.9% (active). In the case of `CCCc1[nH]nc2c1C(c1ccc(OC(=O)c3ccco3)cc1)C(C#N)=C(N)O2` (stereo unspecified), the inhibition is reported as 43.8% (inactive). For `COc1cc(OC)cc(C(=O)Nc2ccc(-c3nc4ccccc4o3)c(O)c2)c1`, the inhibition was 22.3% (inactive). For `CC1=NN(Cc2ccccc2)C(=O)/C1=C/c1ccc(N(C)C)cc1`, the inhibition was 10.1% (inactive). For `CS(=O)(=O)c1ccc2c(c1)SC1=NC(=O)/C(=C/c3ccco3)C(=N)N12`, the inhibition was 8.6% (inactive). For `CCC(C)(C(=O)NC1CCCC1)N(C(=O)CNC(C)=O)c1ccc(C)cc1` (stereo unspecified), the inhibition was 21.1% (inactive). `Cn1cccc1Cc1nnc(SCC(=O)NCc2ccc3c(c2)OCO3)n1CCc1ccccc1` was tested, and the inhibition was 88.3% (active). `Cn1c(=O)c2c(ncn2CC(COCc2ccccc2Cl)OCc2ccccc2Cl)n(C)c1=O` (stereo unspecified) was tested, and the inhibition was 49.2% (inactive).
